Bioassay records (PubChem)
Yeast superoxide: caloric restriction mimetics inhibiting age-related superoxide in yeast; AID 2690; superoxide response (% of plate mean), % at 10 µM; actives 0.18% (n = 330,000); S. cerevisiae aged cells, superoxide DHE fluorescence; hits give low values;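 active = superoxide response under a set limit, about three screen SD below normal, cut at about 65% in these data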;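 note: yeast aged for seven days with compound at 30 °C before DHE staining; 100% = average MFI of all compound-treated wells on the plate with controls excluded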
MPTP block: blocks calcium-induced mitochondrial swelling. isolated mouse mitochondria, Ca2+ swelling absorbance, 30 min. inhibition, % at 10 µM. actives 1.4% (n = 360,000);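 active = inhibition of 50% or more, scaled per plate between neutral and stimulator controls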;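 note: 0% = DMSO wells given calcium and 100% = 1 mM EGTA wells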
Cardio protect: protects H9c2 cardiomyocytes from peroxide injury; protection from H2O2 cell death, % at 20 µM; H2O2 injury protection, ATPLite, 2 h; actives 0.63% (n = 360,000); AID 588492;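 active = compounds giving at least 50% protection of heart cells from peroxide-induced death in the single-dose screen, raw or plate-pattern-corrected value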;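 note: 0% = DMSO wells with peroxide and 100% = DMSO wells without peroxide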
SUMO Mot1 rescue: blocks SUMOylation pathway, rescuing yeast Mot1-301 growth | S. cerevisiae Mot1-301 growth rescue, ATP luminescence, 38.5C; percent above DMSO median, 100 means doubled | actives 1% (n = 320,000) | growth rescue, % at 18.8 µM;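 active = every valid replicate shows activation above 250% relative to neutral control wells; inactive = the rest, any valid replicate at or below 250%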;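 note: OY570 slx delta 5 strain wells were the positive control but not used for scaling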
FAS-TE inh: blocks the thioesterase domain of human fatty acid synthase | recombinant FAS-TE, OMFH fluorogenic substrate, fluorescence endpoint | AID 602261 | actives 0.67% (n = 360,000) | P49327 | inhibition, % at 15 µM;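 active = compounds whose normalised, plate-corrected inhibition of enzyme fluorescence in the single-dose primary screen is 50% or more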;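 note: 0% = DMSO with enzyme and 100% = substrate without enzyme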
aDG glyco up: alpha-DG glycosylation activation | Pro5-aDG cells, alpha-DG glycosylation AlphaScreen (IIH6); 0% Pro5, 100% B10-LARGE cell signal | activation, % at 10 µM | actives 0.22% (n = 360,000);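 active = activation of at least 8% versus controls, or a plate z-score of at least 8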;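 note: Pro5 are CHO cells carrying HIG-tagged alpha-DG that lacks glycosylation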
Numbers without * were called inactive; . = no result given. Shown are actives, neighbours in structure and some others; about 3.8% of the full set was active somewhere.

SMILES	Yeast superoxide	MPTP block	Cardio protect	SUMO Mot1 rescue	FAS-TE inh	aDG glyco up
CCOC(=O)[C@]12Cc3cc(C)ccc3[C@H]1N(CCC(=O)OC)C(=O)c1ccccc12	.	-3.3	.	.	42.3	0.1
C[C@@H]1CN([C@@H](C)CO)C(=O)CCCn2nncc2CO[C@H]1CN(C)C(=O)Oc1cccc2ccccc12	.	0.9	3.1	.	-9.6	-0.1
CC(=NCC1CCCO1)c1c(O)n(-c2ccccc2C)c(=O)[nH]c1=O (centres undefined)	112.1	1.7	5.2	12.9	-4.1	-0.1
Cc1ccc2c(C)c3ccc4ccccc4c3c[n+]2c1	.	-0.6	-12.0	.	-2.6	0.1
Cc1cccc2nc(-c3ccccc3)c(-c3ccc(CN4CCC(n5c(=O)[nH]c6ccccc65)CC4)cc3)nc12	.	2.6	.	.	44.2	-0.5
CCN1CCN(c2nc3c(c(=O)[nH]2)CCCC3)CC1	111.5	0.2	62.1*	0.7	-8.8	2.5
C[C@@]12CC[C@@H](c3cc4c(cc3C1)OCO4)N2c1ccccc1	.	1.1	.	.	.	0.0
Cc1sc2nc(COC(=O)Cc3ccccc3)[nH]c(=O)c2c1C	77.8	2.4	53.2*	1.2	-2.2	0.1
Cc1cccc(C)c1OC(=O)Cc1ccccc1	100.8	1.7	-4.3	13.8	10.3	0.8
CCN1CCN(c2cn[nH]c(=O)c2Cl)CC1	101.7	-2.6	2.4	55.2	-6.0	0.0
COc1ccc(N/N=C/c2c(O)n(-c3ccc(C)c(C)c3)c(=O)[nH]c2=O)cc1	84.2	0.4	-4.8	42.7	-9.9	0.4
COc1cc(/C=C/c2nc3ccccc3c(=O)n2-c2ccc(O)cc2)ccc1O	101.5	2.3	66.1*	4.4	0.7	-0.3
CC(C)(C)c1ccc(O)c(N=Cc2c(O)ccc3ccccc23)c1	105.2	49.7	51.1*	4.8	2.9	1.7
O=c1[nH]c(=O)n(Cc2ccco2)c(O)c1C=NCc1cccs1	117.9	-1.8	53.7*	-8.5	-5.7	-0.2
C=C1[C@@H](C)[C@H]2[C@H](Cc3ccccc3)NC(=O)[C@]23OC(=O)/C=C/[C@H](O)CCC[C@@H](C)C/C=C/[C@H]3[C@@H]1O	100.5	-1.5	79.3*	109.1	1.0	-0.4
Cc1ccccc1NP(=O)(Oc1ccccc1F)Oc1ccccc1F	93.1	-0.8	73.3*	-12.5	4.6	-0.3
O=C(N/N=C/c1c(O)n(CCC2=CCCCC2)c(=S)[nH]c1=O)c1ccccc1	87.4	23.8	65.9*	-8.3	24.8	-0.2
COCCNC(=O)c1c(NC(=O)c2ccc(Br)o2)n(Cc2ccccc2)c2nc3ccccc3nc12	80.2	3.1	10.8	829.5*	16.1	0.4
O=c1c2ccccc2nc(/C=C/c2ccc3c(c2)OCO3)n1-c1ccccc1	88.3	0.8	38.7	143.2	15.1	-0.5
C[C@]12CC[C@@H](O)CC1=CCC1C2CC[C@@]2(C)C1C[C@@H](F)[C@H]2O (some centres undefined)	.	0.5	2.9	.	-5.3	0.1
COc1ccc(-n2nnnc2C(c2cc3ccccc3o2)N2CCC(n3c(=O)[nH]c4ccccc43)CC2)cc1 (centres undefined)	.	0.0	9.5	.	40.3	-0.2
CCCN1CCc2cccc3c2[C@H]1Cc1ccc(O)c(O)c1-3	33.0*	4.5	50.7*	-1.3	2.6	-0.1
COc1ccc2c(c1)NP(=S)(c1ccccc1)N2C (centres undefined)	.	-1.3	-8.1	.	7.8	0.1
COc1cccc(-c2sc3ccccc3c2-c2ccc(OCCN3CCOCC3)cc2)c1	83.7	1.3	-5.7	462.5*	24.3	-0.3
CC1(C)C[C@H]2C=C(C=O)[C@]3(C=O)C[C@]3(C)[C@H]2C1	91.2	-2.0	-16.6	358.4*	2.8	-0.4
SMILES	Yeast superoxide	MPTP block	Cardio protect	SUMO Mot1 rescue	FAS-TE inh	aDG glyco up
COc1ccc(-n2c(/C=C/c3ccc(O)c(O)c3)nc3ccccc3c2=O)cc1	108.8	4.8	56.6*	4.0	1.5	-0.4
COc1ccccc1CCNC(=O)CCC(=O)N1CC2C[C@@H](C1)Cn1c2cccc1=O	108.7	-1.3	0.7	5.0	-3.5	-0.1
O=c1[nH]c(=S)n(Cc2ccco2)c(O)c1C=NCc1cccs1	104.3	1.3	4.6	1.9	12.5	-0.3
C[C@]12CC[C@@H]3c4ccc(O)c(O)c4CC[C@H]3[C@@H]1CC[C@@H]2O	90.2	-0.1	121.2*	-19.5	-4.8	0.2
C1CN(P2(N3CC3)=NP(N3CC3)(N3CC3)=NP(N3CC3)(N3CC3)=N2)CCO1 (centres undefined)	.	0.1	-3.0	.	-8.3	-0.2
CC1=CC2OC3CC4OC(=O)C=CC=CC(C(C)O)OCC(O)C5(C)OC5C(=O)OCC2(CC1O)C4(C)C31CO1 (centres undefined)	.	0.5	-0.6	.	-5.2	-0.2
Oc1ccc(C[C@H]2NCCc3cc(O)c(O)cc32)cc1O	99.7	1.0	56.8*	14.3	-4.3	0.2
COc1cccc(OP(=O)(Nc2ccccc2)Oc2cccc(OC)c2)c1	108.5	0.3	70.3*	-8.4	28.2	-0.2
COC(=O)C1=C(c2ccc(OC(F)(F)F)cc2)C[C@@H]2CC[C@H]1N2C(=O)N1CCCCC1	109.8	2.1	-13.2	-15.3	11.4	0.3
CC1(CCCc2ccc(N(CCCl)CCCl)cc2)NC(=O)NC1=O (centres undefined)	.	-0.5	-2.7	.	-1.2	0.5
Cc1ncc(CN2CCCC(C(=O)c3cccc(OC(C)C)c3)C2)s1 (centres undefined)	99.7	1.9	-1.9	294.6*	-5.8	0.5
COc1ccc(P2(=O)Nc3ccccc3N2)cc1	89.8	1.4	52.9*	1.6	2.0	-0.7
[N-]=[N+]=NCc1cn2cccnc2n1	96.5	-6.0	2.8	362.7	-8.2	-0.2
COc1ccc(Cc2c(O)[nH]c(=S)[nH]c2=O)cc1	99.5	-1.5	0.2	-6.4	-2.6	0.0
O=P(Nc1ccccc1)(Oc1ccccc1)Oc1ccccc1	100.6	3.1	53.7*	-2.5	18.4	-0.4
CN1CCN(Cc2nc3ccccc3c(=O)[nH]2)CC1	96.9	-0.7	54.9*	-6.1	-9.1	-0.3
CC(=NCC1CCCO1)c1c(O)n(-c2ccc(Cl)cc2)c(=O)[nH]c1=O (centres undefined)	92.2	-2.0	5.3	547.4*	-8.1	-0.1
CC1=CC2OC3CC4OC(=O)C=CC=CC(=O)OCCC(C)C(O)C(=O)OCC2(CC1)C4(C)C31CO1 (centres undefined)	.	-1.0	56.8*	.	-7.3	-0.4
Cc1ccc(-n2c(O)c(/C=N/Nc3ccccc3)c(=O)[nH]c2=O)cc1C	92.2	.	.	310.3*	.	.
CCOc1ccc(-n2c(O)c(/C=C3\C=Nc4ccccc43)c(=O)[nH]c2=O)cc1	99.4	0.0	29.1	296.9*	-3.5	0.1
Cn1c(O)c(C=NCCCN2CCCC2=O)c(=O)n(C)c1=O	84.4	-2.5	1.6	2.3	-4.1	-0.1
